Measured values as given in the supplement of paper PMC10849652.
The full data set covers some 8,800 targets. This sample favours those with a hit. About 0.5% of all pairs of compound and target were hits.

What was measured:
Experiment in all cases: log2 fold change, soluble protein after heating vs DMSO (PISA); higher = thermal stabilisation; K562 lysate, 10 uM; active = over 0.2 and 3.5 SD of the protein, either way, in both replicates (recomputed)
[1] = compound: CN1CC[C@H](c2c(O)cc(O)c3c(=O)cc(-c4ccccc4Cl)oc23)[C@H](O)C1 [alvocidib]
In short: (§1)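 Dounce homogenisation of K562 pellets in PBS pH 7.4 with 1 mM MgCl2 produced a crude extract, used at 1 mg/mL protein. Exposure to 10 μM compound lasted 30 min, and aliquots were then heated for 3 min across 48°C-58°C, pooled and brought to 0.5% NP-40 at 4°C. The supernatant after 21,000xg for 90 min was quantified by TMTpro 16plex LC-MS/MS with channel sums equalised. Duplicate values are given as log-two fold change in thermal stability relative to solvent controls.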

[2] = compound: CN1CCc2c(c3ccccc3n2Cc2ccc(C(=O)NO)cc2)C1 [Tubastatin A]
In short: as §1

[3] = compound: CNC(=O)C1=CC=CC=C1NC2=NC(=NC=C2Cl)NC3=C(C=C(C=C3)N4CCOCC4)OC
In short: as §1

[4] = compound: CNC(=O)c1ccc(Nc2ncc(C(F)(F)F)c(NCc3nccnc3N(C)S(C)(=O)=O)n2)cc1 [defactinib]
In short: as §1

[5] = compound: CNc1nc(-c2ccc3c(N)n[nH]c3c2)cc(N2C[C@@H](C(=O)NC3CCCCC3)CC[C@H]2C)n1
In short: as §1

[6] = compound: COC(=O)N[C@@H](C)CNc1nccc(-c2cn(C(C)C)nc2-c2cc(Cl)cc(NS(C)(=O)=O)c2F)n1 [encorafenib]
In short: as §1

[7] = compound: COC(=O)[C@H](CCSC)NC(=O)C1=C(C=C(C=C1)NC[C@H](CS)N)C2=CC=CC=C2
In short: as §1

[8] = compound: COc1cc(Nc2ncc3c(n2)-c2ccc(Cl)cc2C(c2c(F)cccc2OC)=NC3)ccc1C(=O)O [alisertib]
In short: as §1

[9] = compound: COc1cc2nc(-c3cc(F)ccc3O)nc(N[C@@H]3CNC[C@H]3C(C)(C)O)c2cc1OC
In short: as §1

[10] = compound: COc1cc2ncnc(Nc3ccc(F)c(Cl)c3)c2cc1OCCCN1CCOCC1 [gefitinib]
In short: as §1

Measured: log2 fold change

AGTPBP1 (UniProt Q9UPW5)
inactive: [1] 0.034 | [2] 0.046 | [3] 0.024 | [4] -0.058 | [5] -0.001 | [6] -0.014 | [7] -0.031 | [8] 0.097 | [9] -0.039 | [10] -0.004

AKR1B1 (UniProt P15121)
inactive: [1] 0.033 | [2] 0.023 | [3] -0.003 | [4] -0.01 | [5] -0.072 | [6] 0.019 | [7] 0.009 | [8] 0.015 | [9] -0.008 | [10] -0.016

ACADM isoform 2 (UniProt P11310)
active: [5] 0.386
inactive: [1] -0.022 | [2] -0.012 | [3] 0.046 | [4] -0.01 | [6] -0.032 | [7] 0.13 | [8] 0.062 | [9] 0.09 | [10] -0.024

AIP (UniProt O00170)
inactive: [1] 0.164 | [2] 0.003 | [3] 0.037 | [4] 0.004 | [5] 0.015 | [6] -0.008 | [7] 0.043 | [8] -0.039 | [9] -0.002 | [10] -0.032

ACOX1 isoform 2 (UniProt Q15067)
inactive: [1] -0.049 | [2] 0.041 | [3] 0.012 | [4] 0.012 | [5] 0.017 | [6] -0.015 | [8] 0 | [9] 0.01 | [10] 0.018
active: [7] -0.255

ANKRD27 (UniProt Q96NW4)
inactive: [1] -0.056 | [2] -0.118 | [3] 0.046 | [4] 0.035 | [5] 0.003 | [6] -0.007 | [7] 0.103 | [8] -0.053 | [9] -0.087 | [10] 0.03

ALDH1L2 (UniProt Q3SY69)
inactive: [1] -0.04 | [2] -0.03 | [3] -0.028 | [4] -0.04 | [5] -0.021 | [6] -0.002 | [8] -0.039 | [9] 0.039 | [10] 0.017
active: [7] 0.288

ABHD17B (UniProt Q5VST6)
UniProt Q5VST6, sequence (Q5VST6 whole entry, looked up): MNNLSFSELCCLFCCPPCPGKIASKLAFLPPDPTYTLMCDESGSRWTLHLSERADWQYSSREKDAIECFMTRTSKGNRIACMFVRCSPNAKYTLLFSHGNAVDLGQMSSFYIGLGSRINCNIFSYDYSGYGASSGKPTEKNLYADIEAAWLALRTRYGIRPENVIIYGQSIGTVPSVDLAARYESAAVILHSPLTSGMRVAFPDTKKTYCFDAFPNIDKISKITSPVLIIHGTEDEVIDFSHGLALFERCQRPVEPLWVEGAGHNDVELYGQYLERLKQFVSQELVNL
inactive: [1] 0 | [2] -0.016 | [3] -0.003 | [4] 0.064 | [5] -0.099 | [6] 0.059 | [8] 0.06 | [9] -0.011 | [10] 0.043
active: [7] -0.642

ACACB (UniProt O00763)
UniProt O00763, sequence (O00763 whole entry, looked up): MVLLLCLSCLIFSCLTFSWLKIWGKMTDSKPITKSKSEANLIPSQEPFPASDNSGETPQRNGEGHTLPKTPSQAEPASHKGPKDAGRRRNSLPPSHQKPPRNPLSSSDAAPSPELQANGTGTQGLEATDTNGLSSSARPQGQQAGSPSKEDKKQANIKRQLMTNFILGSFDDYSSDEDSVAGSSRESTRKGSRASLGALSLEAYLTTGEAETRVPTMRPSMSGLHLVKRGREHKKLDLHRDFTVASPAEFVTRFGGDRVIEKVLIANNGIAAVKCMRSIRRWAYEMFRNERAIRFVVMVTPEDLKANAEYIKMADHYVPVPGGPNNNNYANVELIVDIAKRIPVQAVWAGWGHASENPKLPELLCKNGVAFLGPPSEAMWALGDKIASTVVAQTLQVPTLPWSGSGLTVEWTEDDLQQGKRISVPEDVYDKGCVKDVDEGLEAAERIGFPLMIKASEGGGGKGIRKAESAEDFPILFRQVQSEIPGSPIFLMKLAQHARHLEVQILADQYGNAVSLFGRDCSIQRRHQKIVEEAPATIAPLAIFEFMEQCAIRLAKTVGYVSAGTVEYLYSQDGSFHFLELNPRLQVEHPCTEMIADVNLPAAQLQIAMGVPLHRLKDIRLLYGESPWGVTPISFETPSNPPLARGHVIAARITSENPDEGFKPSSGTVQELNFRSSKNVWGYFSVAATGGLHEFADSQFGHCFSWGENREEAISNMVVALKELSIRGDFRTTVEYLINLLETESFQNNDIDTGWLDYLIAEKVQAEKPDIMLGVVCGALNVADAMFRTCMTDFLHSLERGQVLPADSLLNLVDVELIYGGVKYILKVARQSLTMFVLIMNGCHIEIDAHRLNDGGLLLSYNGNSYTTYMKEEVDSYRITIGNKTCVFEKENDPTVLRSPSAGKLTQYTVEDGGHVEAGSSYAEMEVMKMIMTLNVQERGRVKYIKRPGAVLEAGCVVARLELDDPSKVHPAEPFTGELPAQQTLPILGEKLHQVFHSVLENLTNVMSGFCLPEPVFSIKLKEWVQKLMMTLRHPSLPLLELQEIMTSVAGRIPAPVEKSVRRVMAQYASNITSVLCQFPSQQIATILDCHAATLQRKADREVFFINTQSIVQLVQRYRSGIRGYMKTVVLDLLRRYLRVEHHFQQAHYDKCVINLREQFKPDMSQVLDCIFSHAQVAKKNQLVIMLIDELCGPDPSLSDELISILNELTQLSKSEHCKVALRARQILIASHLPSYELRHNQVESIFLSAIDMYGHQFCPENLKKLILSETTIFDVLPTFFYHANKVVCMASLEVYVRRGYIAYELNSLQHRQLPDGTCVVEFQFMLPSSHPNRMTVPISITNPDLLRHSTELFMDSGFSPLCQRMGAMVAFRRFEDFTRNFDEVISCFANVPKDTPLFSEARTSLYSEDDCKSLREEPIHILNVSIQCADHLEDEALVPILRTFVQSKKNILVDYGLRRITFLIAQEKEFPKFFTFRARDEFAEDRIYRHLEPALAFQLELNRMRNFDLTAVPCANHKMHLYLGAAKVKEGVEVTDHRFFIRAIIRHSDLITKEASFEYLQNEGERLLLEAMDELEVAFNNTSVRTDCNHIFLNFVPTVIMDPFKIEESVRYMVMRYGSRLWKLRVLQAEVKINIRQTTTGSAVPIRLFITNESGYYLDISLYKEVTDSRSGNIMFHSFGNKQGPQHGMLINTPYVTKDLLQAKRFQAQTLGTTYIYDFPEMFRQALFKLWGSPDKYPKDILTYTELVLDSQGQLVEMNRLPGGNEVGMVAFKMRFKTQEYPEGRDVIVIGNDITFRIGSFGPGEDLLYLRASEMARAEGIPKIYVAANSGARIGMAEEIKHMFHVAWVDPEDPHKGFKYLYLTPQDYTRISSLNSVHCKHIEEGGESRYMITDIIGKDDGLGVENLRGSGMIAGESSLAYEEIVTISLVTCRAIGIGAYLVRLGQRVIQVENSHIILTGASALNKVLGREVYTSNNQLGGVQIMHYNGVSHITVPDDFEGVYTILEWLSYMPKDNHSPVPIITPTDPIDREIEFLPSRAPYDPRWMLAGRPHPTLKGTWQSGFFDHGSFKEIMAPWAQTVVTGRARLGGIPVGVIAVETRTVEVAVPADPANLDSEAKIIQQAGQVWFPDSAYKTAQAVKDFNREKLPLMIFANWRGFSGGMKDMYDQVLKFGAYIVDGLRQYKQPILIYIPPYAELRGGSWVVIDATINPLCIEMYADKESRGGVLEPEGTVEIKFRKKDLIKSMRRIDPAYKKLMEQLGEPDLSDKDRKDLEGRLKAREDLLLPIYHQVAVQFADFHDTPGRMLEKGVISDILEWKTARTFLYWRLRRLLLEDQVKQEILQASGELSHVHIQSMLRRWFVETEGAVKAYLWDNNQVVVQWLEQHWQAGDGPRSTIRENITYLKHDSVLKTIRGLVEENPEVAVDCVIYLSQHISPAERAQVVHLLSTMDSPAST
inactive: [1] -0.04 | [2] -0.153 | [3] 0.007 | [4] 0.019 | [5] -0.043 | [6] 0.127 | [7] -0.156 | [8] 0.016 | [9] 0.006 | [10] 0.006

ACSL1 (UniProt P33121)
inactive: [1] 0.02 | [2] -0.169 | [3] 0.001 | [4] 0.096 | [5] -0.062 | [6] 0.007 | [7] -0.052 | [8] 0.057 | [9] -0.08 | [10] -0.036

APOBEC3C (UniProt Q9NRW3)
inactive: [1] -0.019 | [2] -0.121 | [3] 0.018 | [4] 0.013 | [5] -0.007 | [6] 0.047 | [7] -0.067 | [8] 0.009 | [9] 0.003 | [10] -0.005

AFF1 isoform 2 (UniProt P51825)
inactive: [1] -0.157 | [2] 0.052 | [3] 0.076 | [4] 0.083 | [5] 0.004 | [6] -0.001 | [7] -0.033 | [8] -0.043 | [9] 0.157 | [10] -0.323

AKT1 (UniProt P31749)
UniProt P31749, sequence (P31749 whole entry, looked up): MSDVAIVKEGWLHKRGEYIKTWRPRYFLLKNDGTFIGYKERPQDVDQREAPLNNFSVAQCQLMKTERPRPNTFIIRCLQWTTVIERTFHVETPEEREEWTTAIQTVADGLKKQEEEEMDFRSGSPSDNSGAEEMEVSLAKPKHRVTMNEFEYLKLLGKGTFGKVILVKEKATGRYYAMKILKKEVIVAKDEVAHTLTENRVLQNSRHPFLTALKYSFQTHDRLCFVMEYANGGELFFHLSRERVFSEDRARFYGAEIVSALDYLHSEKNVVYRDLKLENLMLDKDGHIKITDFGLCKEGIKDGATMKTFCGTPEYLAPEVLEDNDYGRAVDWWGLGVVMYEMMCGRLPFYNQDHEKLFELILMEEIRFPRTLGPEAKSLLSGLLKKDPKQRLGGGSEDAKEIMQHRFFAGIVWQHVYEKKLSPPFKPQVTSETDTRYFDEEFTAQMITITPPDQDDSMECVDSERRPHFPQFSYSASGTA
inactive: [1] -0.002 | [2] -0.018 | [3] 0.036 | [4] 0.038 | [5] -0.05 | [6] 0.084 | [7] 0.093 | [8] 0.019 | [9] 0.003 | [10] -0.05

ANXA5 (UniProt P08758)
inactive: [1] 0.04 | [2] 0 | [3] -0.023 | [4] -0.002 | [5] -0.067 | [6] -0.016 | [7] 0.049 | [8] 0.052 | [9] -0.009 | [10] 0.049

AP3D1 isoform 5 (UniProt O14617)
UniProt O14617, sequence (O14617 whole entry, looked up): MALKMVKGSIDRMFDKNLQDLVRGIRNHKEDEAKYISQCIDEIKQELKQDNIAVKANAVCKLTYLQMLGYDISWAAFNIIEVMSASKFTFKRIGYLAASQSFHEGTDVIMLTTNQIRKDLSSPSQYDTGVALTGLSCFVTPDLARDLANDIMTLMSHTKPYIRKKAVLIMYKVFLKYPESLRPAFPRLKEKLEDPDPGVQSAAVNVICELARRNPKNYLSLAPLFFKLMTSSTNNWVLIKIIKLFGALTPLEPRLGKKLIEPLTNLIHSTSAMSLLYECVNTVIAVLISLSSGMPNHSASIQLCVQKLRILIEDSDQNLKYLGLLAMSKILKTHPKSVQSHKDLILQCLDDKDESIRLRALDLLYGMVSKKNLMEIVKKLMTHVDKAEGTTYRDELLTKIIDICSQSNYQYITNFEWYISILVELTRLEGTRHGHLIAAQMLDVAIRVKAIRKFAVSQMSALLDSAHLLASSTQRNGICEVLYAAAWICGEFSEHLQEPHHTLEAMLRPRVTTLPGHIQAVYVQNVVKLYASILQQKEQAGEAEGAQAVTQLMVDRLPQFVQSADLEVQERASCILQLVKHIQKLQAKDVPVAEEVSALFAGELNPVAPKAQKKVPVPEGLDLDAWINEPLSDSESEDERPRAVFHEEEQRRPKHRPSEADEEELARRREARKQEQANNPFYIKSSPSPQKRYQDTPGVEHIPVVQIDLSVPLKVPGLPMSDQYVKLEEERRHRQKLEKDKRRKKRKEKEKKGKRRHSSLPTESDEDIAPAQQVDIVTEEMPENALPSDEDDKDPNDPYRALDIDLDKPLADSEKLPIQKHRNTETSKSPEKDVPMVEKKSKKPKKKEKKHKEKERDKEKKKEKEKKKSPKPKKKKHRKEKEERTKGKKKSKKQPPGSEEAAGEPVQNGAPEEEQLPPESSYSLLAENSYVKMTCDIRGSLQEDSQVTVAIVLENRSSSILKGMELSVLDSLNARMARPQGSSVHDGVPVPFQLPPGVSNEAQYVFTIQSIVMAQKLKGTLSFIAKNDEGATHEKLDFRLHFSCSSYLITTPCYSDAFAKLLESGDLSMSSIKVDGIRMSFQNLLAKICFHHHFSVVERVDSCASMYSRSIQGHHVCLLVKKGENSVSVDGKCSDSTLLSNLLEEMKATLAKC
inactive: [1] -0.02 | [2] -0.048 | [3] 0.018 | [4] 0.033 | [5] 0.03 | [6] 0.026 | [7] -0.028 | [8] -0.009 | [9] 0.004 | [10] -0.014

ALG13 (UniProt Q9NP73)
inactive: [1] -0.039 | [2] -0.065 | [3] 0.122 | [4] 0.028 | [5] 0.053 | [6] 0.059 | [7] -0.082 | [8] -0.059 | [9] 0 | [10] -0.224

AFF4 (UniProt Q9UHB7)
inactive: [1] -0.235 | [2] -0.086 | [3] -0.046 | [4] 0.077 | [5] 0.018 | [6] 0.011 | [7] -0.027 | [8] -0.022 | [9] 0.015 | [10] 0.013

APEX1 (UniProt P27695)
inactive: [1] 0.13 | [2] -0.07 | [3] 0.006 | [4] 0.023 | [5] 0.038 | [6] -0.024 | [7] 0.076 | [8] 0 | [9] -0.019 | [10] -0.064

ACAA1 (UniProt P09110)
inactive: [1] -0.027 | [2] 0.043 | [3] 0.008 | [4] 0.008 | [5] 0.093 | [6] -0.021 | [7] 0.012 | [8] -0.035 | [9] 0.01 | [10] 0.015

ALKBH4 (UniProt Q9NXW9)
inactive: [1] 0.029 | [2] -0.093 | [3] -0.003 | [4] 0.166 | [5] 0.026 | [6] 0.053 | [7] -0.02 | [8] 0.019 | [9] -0.03 | [10] 0.044

ARHGAP25 isoform 4 (UniProt P42331)
inactive: [1] -0.032 | [2] -0.122 | [3] 0.04 | [4] 0.055 | [5] 0.054 | [6] -0.009 | [7] 0.038 | [8] 0.012 | [9] -0.004 | [10] -0.009

ALKBH1 (UniProt Q13686)
UniProt Q13686, sequence (Q13686 whole entry, looked up): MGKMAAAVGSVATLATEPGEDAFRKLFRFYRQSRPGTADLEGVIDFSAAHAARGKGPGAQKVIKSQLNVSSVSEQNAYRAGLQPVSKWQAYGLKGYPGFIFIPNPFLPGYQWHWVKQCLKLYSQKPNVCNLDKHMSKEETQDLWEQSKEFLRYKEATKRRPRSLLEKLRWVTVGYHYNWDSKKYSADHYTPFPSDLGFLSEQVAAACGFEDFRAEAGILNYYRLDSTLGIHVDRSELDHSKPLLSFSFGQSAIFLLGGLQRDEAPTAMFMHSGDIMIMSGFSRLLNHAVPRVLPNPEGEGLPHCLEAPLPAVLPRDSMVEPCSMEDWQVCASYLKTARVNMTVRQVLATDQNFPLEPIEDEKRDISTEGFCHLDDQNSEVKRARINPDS
inactive: [1] 0.003 | [2] -0.018 | [3] -0.113 | [4] -0.008 | [5] 0.027 | [6] -0.016 | [7] 0.073 | [8] -0.044 | [10] -0.07

ANP32E isoform 3 (UniProt Q9BTT0)
inactive: [1] -0.27 | [4] -0.141 | [6] 0.036 | [7] -0.015

ACLY isoform 2 (UniProt P53396)
inactive: [1] -0.147 | [2] 0.017 | [4] 0.007 | [6] 0.072 | [7] 0.009 | [8] -0.089 | [9] 0.071 | [10] -0.407

AP5B1 (UniProt Q2VPB7)
inactive: [1] -0.091 | [2] -0.149 | [3] 0.099 | [5] -0.092 | [6] -0.017 | [7] -0.011 | [8] -0.008 | [9] -0.059 | [10] 0.05

ALG13 isoform 2 (UniProt Q9NP73)
inactive: [1] 0.003 | [8] -0.281 | [10] -0.095

AMDHD2 (UniProt Q9Y303)
inactive: [1] 0.012 | [4] -0.059

ABCC5 (UniProt O15440)
inactive: [1] -0.12 | [2] 0.121 | [3] -0.002 | [4] 0.125 | [5] 0.008 | [6] 0.165 | [7] -0.032 | [9] -0.012

AGPAT2 (UniProt O15120)
inactive: [1] -0.008 | [2] 0.01 | [3] 0.091 | [4] -0.104 | [6] 0.054 | [7] -0.043 | [8] 0.009 | [10] 0.052

ALG3 (UniProt Q92685)
inactive: [1] -0.04 | [2] -0.009 | [3] -0.436 | [4] 0.165 | [5] -0.043 | [6] -0.061 | [7] 0.171 | [9] -0.033

AGGF1 (UniProt Q8N302)
active: [4] -0.365
inactive: [1] -0.114 | [2] -0.058 | [3] 0.023 | [6] 0.126 | [7] 0.008 | [8] -0.015 | [9] 0.145 | [10] -0.008

ABCA3 (UniProt Q99758)
inactive: [1] 0.109 | [2] 0.188 | [3] -0.017 | [4] -0.037 | [5] 0.317 | [6] -0.12 | [7] 0.025 | [9] -0.09

AIMP2 isoform 2 (UniProt Q13155)
inactive: [2] -0.038 | [9] 0.115

ALKBH7 (UniProt Q9BT30)
UniProt Q9BT30, sequence (Q9BT30 whole entry, looked up): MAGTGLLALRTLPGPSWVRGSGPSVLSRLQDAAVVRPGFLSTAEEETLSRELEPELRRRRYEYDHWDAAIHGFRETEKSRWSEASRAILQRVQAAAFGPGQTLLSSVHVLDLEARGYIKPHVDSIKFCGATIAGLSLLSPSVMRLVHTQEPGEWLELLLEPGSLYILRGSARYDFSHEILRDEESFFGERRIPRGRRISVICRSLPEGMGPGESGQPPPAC
inactive: [1] -0.016 | [2] -0.045 | [3] 0.35 | [5] -0.029 | [6] -0.115 | [7] 0.201 | [8] 0.333 | [10] -0.108
